Each structure is given as a SMILES string. About 4,300 (8.3%) of roughly 52,000 compounds were called active. This excerpt belongs to a sample that is enriched for actives. Unmarked numbers belong to inactive results. Cut-off read from the data, not from the text of the source: active = survival mostly below about 52% (no sharp cut-off); inactive = mostly above about 56%.

The assay concerns DeltatarO mutant. As to the kind of experiment: S. aureus survival, RN4220 and DeltatarO strains – OD600, teichoic acid synthesis inhibitors, primary screen (AID 463173). Particulars: S. aureus RN4220 wild type/DeltatarO growth, OD600, 18 h, active compounds read low, screened at 18.75 µg/mL (by protocol).
`CCOC(=O)c1c(NC(=O)CC)sc(C(=O)OC)c1C`: the survival is 75%. With `O=C(CSc1nnc(-c2ccc(Br)cc2)n1-c1ccccc1)c1ccccc1` the figure was 69%; with `Cn1nccc1C(=O)NCc1ccc2c(c1)CCN2C(=O)c1ccc(F)cc1`, 65%; with `CCc1cccc2sc(N3CCN(C(=O)c4cc5ccccc5cc4OC)CC3)nc12`, 119%. On to `Cc1ccc(-c2nnn(CC(=O)NC(C)C)n2)cc1`, for which the survival was 83%. Under `CN(C)c1ccc(CNC(=O)c2ccccc2NC(=O)c2nsc3ccccc23)cc1` stands 73%; under `Cn1c(N2CCN(S(=O)(=O)c3ccc(Cl)cc3)CC2)nc2ccccc21`, 83%; under `COc1cc2c(cc1OC)C(CC(=O)Nc1ccccc1)C(=O)NN=C2C` (configuration not stated), 103%. On to `CCOC(=O)c1c(C)oc2ccc(OCC(N)=O)cc12`, for which the survival was 100%. Take `COc1ccc(C2c3c(n(C)c4ccccc34)C(=O)N2CC(=O)Nc2cccc(Cl)c2)cc1` (configuration not stated): the survival is 80%.

Turning to `COc1ccc(NC(=O)c2cc3c([nH]c2=O)CC(c2ccccc2)CC3=O)cc1` (configuration not stated), the survival is 91%.

Turning to `Cc1ccc(CNC(=O)c2cc3sc(Cl)cc3n2C)cc1`, the survival is 80%. Regarding `CCc1ccc(NC(=O)N2c3ccccc3Sc3ccccc32)cc1`, the survival was -2% (active). `COc1ccccc1C1c2c(-c3ccc(Cl)cc3)n[nH]c2C(=O)N1c1ccc(C)cc1` (configuration not stated): the survival was 79%. With `CCOc1cc(CNC(=O)c2ccc3c(c2)NC(=O)C2CCCCN32)cc(OCC)c1OCC` (configuration not stated) the figure was 107%; with `Cc1cccc(S(=O)(=O)c2cn(Cc3ccccc3)c3cc(N4CCCCC4)c(F)cc3c2=O)c1`, 82%.

In the case of `O=C(CNS(=O)(=O)c1cccs1)N1CCN(c2ccccc2Cl)CC1`, the survival was 45% (active). Turning to `O=C(CSc1nnc(-c2ccccc2)c(-c2ccccc2)n1)NC1CCCC1`, the survival is 77%. With `CC(=O)N1c2ccccc2C(=O)C1N1CCN(c2ccc(F)cc2)CC1` (configuration not stated) the figure was 94%; with `CCOC(=O)c1c(C)[nH]c(CCC(=O)NCc2ccccc2Cl)c1C`, 98%; with `CC(C)NC(=O)Cn1ncn2c(cc3cc(F)ccc32)c1=O`, 82%. Consider `COc1ccc(Cn2ccc3nc(C)c(C(=O)NCc4ccc(OC)cc4OC)cc3c2=O)cc1`, for which the survival is 25% (active). For the compound `CCN(CC)CC(=O)N1CCCC1=O`, the survival was 100%. Under `CCOc1ccccc1Nc1sc(C(=O)c2ccc(Cl)cc2)c(N)c1S(=O)(=O)c1ccccc1` stands 25% (active); under `COc1ccccc1CNC(=O)CCNS(=O)(=O)c1cccc2nsnc12`, 64%; under `O=S(=O)(Nc1ccc(-c2ccc(N3CCCC3)nn2)cc1)c1ccc(OC(F)(F)F)cc1`, -4% (active).

`COc1ccc(C)cc1NC(=O)C1CCN(S(=O)(=O)c2ccc3[nH]c4c(c3c2)CCCCC4)CC1`: the survival is 94%. For the compound `COc1ccc(S(=O)(=O)Nc2ccc3c(c2)CCCN3S(=O)(=O)c2ccc(C)cc2)cc1F`, the survival was 74%.

Consider `COC(=O)c1ccc(NC(=O)CN(C)S(=O)(=O)c2ccc(Br)s2)cc1`, for which the survival was 73%. In the case of `Cc1onc(-c2ccccc2Cl)c1C(=O)Oc1ccccc1F`, the survival is 76%.

With `COc1ccc(C(=O)N/C(=C\c2cn(S(=O)(=O)N(C)C)c3ccccc23)C(=O)NCCCn2ccnc2)cc1`, the survival was 85%.

Regarding `COc1ccccc1CNC(=O)C1CCN(c2ncnc3c2nc2n3CCCCC2)CC1`, the survival was 94%. Take `CCc1ccc(NC(=O)C(=O)NCCc2sc(-c3ccc(OC)c(OC)c3)nc2C)cc1`: the survival is 78%. As for `CC(C)NC(=O)CCSc1ccc(Cl)cc1`, the survival is 93%.

`N#Cc1nc(-c2ccc(COc3ccc(Cl)cc3)o2)oc1N1CCC(C(N)=O)CC1`: the survival was 34% (active). Turning to `CCCn1c(=NC(=O)c2cc3ccccc3o2)c(C(=O)OCC)cc2c(=O)n3ccccc3nc21`, the survival is 27% (active). As to `COc1ccc(CCNC(=O)CCCn2c(=O)c3ccccc3n(Cc3c(C)cc(C)cc3C)c2=O)cc1OC`, the survival is 89%. With `Cc1nc(-c2ccccc2)sc1-c1ccc(SCC(=O)Nc2cccc(C(F)(F)F)c2)nn1` the figure was 41%. With `Cc1ccc2nc3c(cc(C#N)c(=O)n3-c3nnc(SCc4ccc(F)cc4)s3)c(=O)n2c1`, the survival is 72%. For `COc1ccc(Cn2cc(S(=O)(=O)c3ccc(Cl)cc3)c(=O)c3cc4c(cc32)OCO4)cc1`, the survival was 58%.

Turning to `CC(=O)Nc1ccc(S(=O)(=O)N(Cc2ccccc2)Cc2ccccc2)cc1`, the survival was 54% (active). Under `CC(=O)c1ccc(Oc2nc(C)nc3c2oc2ccccc23)cc1` stands 92%; under `CN1C(=O)Cc2cc(S(=O)(=O)N3CCN(c4cccc(C(F)(F)F)c4)CC3)ccc21`, 116%. Under `Cc1nc2c(C(=O)NCc3ccccc3Cl)cnn2c(C)c1Cc1ccccc1` stands 79%; under `COc1ccc(NC(=O)c2ccco2)cc1NC(=O)c1c(OC)cccc1OC`, 51%.

With `O=C(NC1CCCCC1)c1cccs1`, the survival was 107%. In the case of `CCOc1ccc(CNS(=O)(=O)c2ccc3c(c2)CCCN3C(C)=O)cc1`, the survival was 93%. On to `Cc1cc(F)ccc1NC(=O)CCS(=O)(=O)c1cccc2nsnc12`, for which the survival is 59%. With `COc1cc2ncc(C(=O)c3ccc(C)cc3)c(N3CCCCC3)c2cc1OC`, the survival is 2% (active). Take `CCOc1ccc(-c2cn3c(n2)sc2cc(C(=O)NCCCN4CCCCCC4)ccc23)cc1`: the survival was -2% (active). Regarding `CN(C)c1ccc(CNC(=O)c2ccc(Cn3c(=O)c4cccn4c4cccnc43)cc2)cc1`, the survival was 60%. With `NNc1nc2ccccc2c(=O)n1Cc1ccccc1`, the survival was 100%. Under `COc1cccc(CNC(=O)c2cc(S(=O)(=O)N3CCCCCC3)cn2C)c1` stands 82%; under `CCc1cccc(NC(=O)CN(c2ccc(C)c(C)c2)S(=O)(=O)c2ccsc2C(=O)OC)c1`, -5% (active); under `CCS(=O)(=O)c1oc(-c2ccc(F)cc2)nc1S(=O)(=O)c1ccccc1`, -5% (active). As for `Cc1cccc(C)c1Nc1c(-c2ccccn2)nc2ccc(Cl)cn12`, the survival is 135%. Under `CCc1ccccc1N1CC(c2nc3ccccc3n2CCOc2ccc(Cl)c(C)c2)CC1=O` (configuration not stated) stands 3% (active).

Values taken from PubChem BioAssay AID463173 (ICCB-Longwood Screening Facility, Harvard Medical School, 2010).
